Experimental data: PubChem BioAssay (Tox21)
Inconclusive results are not listed. Entries that show only a call come without a potency. More than one record can exist for a structure, and the calls need not agree. Activity calls are given as the source filed them. The call rests on the fitted dose curve; in most records, active means well fitted cell-killing curve with a large enough effect in the repeat runs; inconclusive means weak or mixed curves, or effect the other way; inactive means flat fitted curve, though single readings scatter.

Assay: qHTS assay to identify small molecule antagonists of the retinoid acid receptor (RAR) signaling pathway - cell viability counter screen (AID 1159551); further: nearly all actives have a fitted effect of over 35% in size
Details: C3RL4 cells viability, ATP luminescence (CellTiter-Glo), 6 h; series mostly up to 92.4 µM
In short: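 Cells (C3RL4) are plated, incubated overnight, dosed with compound in DMSO, then given retinol at 1 uM final. After 6 h at 37 C, CellTiter-Glo is added and luminescence read following 30 min at room temperature.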
Potency means the concentration at half of the fitted maximal effect.

| SMILES | Potency | activity change, negative = cytotoxicity |
| --- | --- | --- |
| Nc1cc(Cl)ccc1Cl | inactive | – |
| CC(=O)[O-].CC(=O)[O-].CC(=O)[O-].[Sb+3] | – | 3.99% [at 3.27 µM] (inactive) |
| CCN(CC)CCc1c[nH]c2ccccc12 | inactive | – |
| COc1ccc2c(c1OC)C(=O)O[C@@H]2[C@H]1c2cc3c(cc2CCN1C)OCO3 | inactive | – |
| CC(C)N(C(=O)SC/C(Cl)=C/Cl)C(C)C | inactive | – |
| CCOP(=S)(OCC)SC(CCl)N1C(=O)c2ccccc2C1=O (stereo not drawn) | inactive | – |
| Nc1ccccc1-c1ccccc1 | inactive | – |
| O=C1C(Cl)=C(Cl)C(=O)C(Cl)=C1Cl | 60.9 µM (active) and inactive | – |
| CN1C(=O)[C@@H](NC(=O)c2cc3ccccc3[nH]2)N=C(c2ccccc2)c2ccccc21 | inactive | – |
| O=c1[nH]c2cc(Cl)ccc2n1C1CCNCC1 | inactive | – |
| N#CSCc1ccccc1 | inactive | – |
| CCCCCON=O | inactive | – |
| COc1ccc2[nH]cc(CCN(C(C)C)C(C)C)c2c1 | inactive | – |
| O=[N+]([O-])c1ccc(CCl)cc1 | inactive | – |
| CCCCN(CCCC)C(=S)S | inactive | – |
| [Cl-].[Cl-].[Sn+2] | inactive | – |
| CNC(=O)/C=C(\C)OP(=O)(OC)OC | inactive | – |
| COc1cnc(OC)n2nc(NS(=O)(=O)c3c(OCC(F)F)cccc3C(F)(F)F)nc12 | inactive | – |
| Oc1ccc(Cl)c(Cl)c1 | inactive | – |
| CC(=O)[O][Pb]([c]1ccccc1)([c]1ccccc1)[c]1ccccc1 | 9.69 µM (active) | – |
| CCN(CC)Cc1nccn1-c1ccc([N+](=O)[O-])cc1C(=O)c1ccccc1Cl | inactive | – |
| CN=C=O | inactive | – |
| CNC(=O)O/N=C(\C)C(C)S(C)(=O)=O (stereo not drawn) | inactive | – |
